Source: the supplement of paper PMC7261846
Where a name gives a salt, the structure may show the parent alone. ± gives the uncertainty stated by the source.

System: Candida albicans SNY425 biofilm
Test: biofilm OD600 with compound plus antifungal (OD600 (absorbance)); higher = more biofilm remaining
[1] = assay detail: disruption of 24-h mature biofilm (compound + antifungal for a second 24 h)
[2] = assay detail: sustained inhibition (compound + antifungal during 90-min adherence and 24-h growth)

C[C@]1(Cn2ccnn2)[C@H](C(=O)O)N2C(=O)C[C@H]2S1(=O)=O [Tazobactam] + C[C@@H]1[C@H](O)[C@@H](C)/C=C/C=C/C=C/C=C/C=C/C=C/C=C/[C@H](O[C@@H]2O[C@H](C)[C@@H](O)[C@H](N)[C@@H]2O)C[C@@H]2O[C@](O)(C[C@@H](O)C[C@@H](O)[C@H](O)CC[C@@H](O)C[C@@H](O)CC(=O)O[C@H]1C)C[C@H](O)[C@H]2C(=O)O [amphotericin B] (first compound 12.5 µM)
biofilm OD600 [1]: 0.308 ± 0.008 | biofilm OD600 [2]: 0.193 ± 0.0071

N[C@H](C(=O)O)[C@@H]1CC(Cl)=NO1 [Acivicin] + CC[C@H](C)C[C@H](C)CCCCCCCCC(=O)N[C@H]1C[C@@H](O)[C@@H](NCCN)NC(=O)[C@@H]2[C@@H](O)CCN2C(=O)[C@H]([C@H](O)CCN)NC(=O)[C@H]([C@H](O)[C@@H](O)c2ccc(O)cc2)NC(=O)[C@@H]2C[C@@H](O)CN2C(=O)[C@H]([C@@H](C)O)NC1=O [caspofungin] (first compound 4 µM)
biofilm OD600 [1]: 0.296 ± 0.012 | biofilm OD600 [2]: 0.163 ± 0.0049

CC(C)C[C@H](NC(=O)N[C@H](C(=O)N[C@@H](CCC(N)=O)C(=O)N[C@@H](C)C=O)[C@@H]1CCNC(=N)N1)C(=O)O [Elastatinal] + C[C@@H]1[C@H](O)[C@@H](C)/C=C/C=C/C=C/C=C/C=C/C=C/C=C/[C@H](O[C@@H]2O[C@H](C)[C@@H](O)[C@H](N)[C@@H]2O)C[C@@H]2O[C@](O)(C[C@@H](O)C[C@@H](O)[C@H](O)CC[C@@H](O)C[C@@H](O)CC(=O)O[C@H]1C)C[C@H](O)[C@H]2C(=O)O [amphotericin B] (first compound 12.5 µM)
biofilm OD600 [1]: 0.273 ± 0.0073 | biofilm OD600 [2]: 0.21 ± 0.0065

NCCCC[C@H](N[C@@H](CCc1ccccc1)C(=O)O)C(=O)N1CCC[C@H]1C(=O)O [Lisinopril] + CC[C@H](C)C[C@H](C)CCCCCCCCC(=O)N[C@H]1C[C@@H](O)[C@@H](NCCN)NC(=O)[C@@H]2[C@@H](O)CCN2C(=O)[C@H]([C@H](O)CCN)NC(=O)[C@H]([C@H](O)[C@@H](O)c2ccc(O)cc2)NC(=O)[C@@H]2C[C@@H](O)CN2C(=O)[C@H]([C@@H](C)O)NC1=O [caspofungin] (first compound 12.5 µM)
biofilm OD600 [1]: 0.258 ± 0.011 | biofilm OD600 [2]: 0.178 ± 0.023

CC(C)C[C@H](NC(=O)N[C@H](C(=O)N[C@@H](CCC(N)=O)C(=O)N[C@@H](C)C=O)[C@@H]1CCNC(=N)N1)C(=O)O [Elastatinal] + CC[C@H](C)C[C@H](C)CCCCCCCCC(=O)N[C@H]1C[C@@H](O)[C@@H](NCCN)NC(=O)[C@@H]2[C@@H](O)CCN2C(=O)[C@H]([C@H](O)CCN)NC(=O)[C@H]([C@H](O)[C@@H](O)c2ccc(O)cc2)NC(=O)[C@@H]2C[C@@H](O)CN2C(=O)[C@H]([C@@H](C)O)NC1=O [caspofungin] (first compound 12.5 µM)
biofilm OD600 [1]: 0.263 ± 0.0069 | biofilm OD600 [2]: 0.189 ± 0.011

CC1CNc2c(cccc2S(=O)(=O)N[C@@H](CCCNC(=N)N)C(=O)N2CC[C@@H](C)C[C@@H]2C(=O)O)C1 (stereo not given in full) [Argatroban] + OC(Cn1cncn1)(Cn1cncn1)c1ccc(F)cc1F [fluconazole] (first compound 12.5 µM)
biofilm OD600 [1]: 0.286 ± 0.011 | biofilm OD600 [2]: 0.113 ± 0.0066

CCOC(=O)c1ccc(OC(=O)CCCCCNC(=N)N)cc1 [Gabexate mesylate] + OC(Cn1cncn1)(Cn1cncn1)c1ccc(F)cc1F [fluconazole] (first compound 12.5 µM)
biofilm OD600 [1]: 0.267 ± 0.013 | biofilm OD600 [2]: 0.116 ± 0.0062

CC(C)(C)NC(=O)[C@@H]1C[C@@H]2CCCC[C@@H]2CN1C[C@@H](O)[C@H](Cc1ccccc1)NC(=O)[C@H](CC(N)=O)NC(=O)c1ccc2ccccc2n1 [saquinavir] + C[C@@H]1[C@H](O)[C@@H](C)/C=C/C=C/C=C/C=C/C=C/C=C/C=C/[C@H](O[C@@H]2O[C@H](C)[C@@H](O)[C@H](N)[C@@H]2O)C[C@@H]2O[C@](O)(C[C@@H](O)C[C@@H](O)[C@H](O)CC[C@@H](O)C[C@@H](O)CC(=O)O[C@H]1C)C[C@H](O)[C@H]2C(=O)O [amphotericin B] (first compound 12.5 µM)
biofilm OD600 [1]: 0.243 ± 0.0076 | biofilm OD600 [2]: 0.0922 ± 0.0023

O=C[C@@H]1CCCN1C(=O)[C@@H]1CCCN1C(=O)OCc1ccccc1 [Z-Prolyl-prolinal] + CC[C@H](C)C[C@H](C)CCCCCCCCC(=O)N[C@H]1C[C@@H](O)[C@@H](NCCN)NC(=O)[C@@H]2[C@@H](O)CCN2C(=O)[C@H]([C@H](O)CCN)NC(=O)[C@H]([C@H](O)[C@@H](O)c2ccc(O)cc2)NC(=O)[C@@H]2C[C@@H](O)CN2C(=O)[C@H]([C@@H](C)O)NC1=O [caspofungin] (first compound 12.5 µM)
biofilm OD600 [1]: 0.261 ± 0.0097 | biofilm OD600 [2]: 0.153 ± 0.0098

NCC1CCC(C(=O)N[C@@H](Cc2ccccc2)C(=O)Nc2ccc(CC(=O)O)cc2)CC1 (stereo not given in full) + C[C@@H]1[C@H](O)[C@@H](C)/C=C/C=C/C=C/C=C/C=C/C=C/C=C/[C@H](O[C@@H]2O[C@H](C)[C@@H](O)[C@H](N)[C@@H]2O)C[C@@H]2O[C@](O)(C[C@@H](O)C[C@@H](O)[C@H](O)CC[C@@H](O)C[C@@H](O)CC(=O)O[C@H]1C)C[C@H](O)[C@H]2C(=O)O [amphotericin B] (first compound 12.5 µM)
biofilm OD600 [1]: 0.271 ± 0.0064 | biofilm OD600 [2]: 0.182 ± 0.017

NC(N)=NCCC[C@H](NC(=O)[C@@H]1CCCN1C(=O)[C@H](N)Cc1ccccc1)C(=O)CCl + OC(Cn1cncn1)(Cn1cncn1)c1ccc(F)cc1F [fluconazole] (first compound 12.5 µM)
biofilm OD600 [1]: 0.269 ± 0.0072 | biofilm OD600 [2]: 0.159 ± 0.011

CCC(C)[C@H](NS(=O)(=O)c1cccc2ccccc12)C(=O)N[C@H](C=O)Cc1c[nH]c2ccccc12 (stereo not given in full) + C[C@@H]1[C@H](O)[C@@H](C)/C=C/C=C/C=C/C=C/C=C/C=C/C=C/[C@H](O[C@@H]2O[C@H](C)[C@@H](O)[C@H](N)[C@@H]2O)C[C@@H]2O[C@](O)(C[C@@H](O)C[C@@H](O)[C@H](O)CC[C@@H](O)C[C@@H](O)CC(=O)O[C@H]1C)C[C@H](O)[C@H]2C(=O)O [amphotericin B] (first compound 12.5 µM)
biofilm OD600 [1]: 0.27 ± 0.0099 | biofilm OD600 [2]: 0.188 ± 0.0088

O=C(O)CNC(=O)C(CS)Cc1ccccc1 (racemic) [DL-Thiorphan] + OC(Cn1cncn1)(Cn1cncn1)c1ccc(F)cc1F [fluconazole] (first compound 12.5 µM)
biofilm OD600 [1]: 0.262 ± 0.0084 | biofilm OD600 [2]: 0.107 ± 0.0069

CC(C)(C)NC(=O)[C@@H]1C[C@@H]2CCCC[C@@H]2CN1C[C@@H](O)[C@H](Cc1ccccc1)NC(=O)[C@H](CC(N)=O)NC(=O)c1ccc2ccccc2n1 [saquinavir] + CC[C@H](C)C[C@H](C)CCCCCCCCC(=O)N[C@H]1C[C@@H](O)[C@@H](NCCN)NC(=O)[C@@H]2[C@@H](O)CCN2C(=O)[C@H]([C@H](O)CCN)NC(=O)[C@H]([C@H](O)[C@@H](O)c2ccc(O)cc2)NC(=O)[C@@H]2C[C@@H](O)CN2C(=O)[C@H]([C@@H](C)O)NC1=O [caspofungin] (first compound 12.5 µM)
biofilm OD600 [1]: 0.148 ± 0.0056 | biofilm OD600 [2]: 0.042 ± 0.0016

CC(C)CN(C[C@@H](O)[C@H](Cc1ccccc1)NC(=O)O[C@H]1CCOC1)S(=O)(=O)c1ccc(N)cc1 [amprenavir] + C[C@@H]1[C@H](O)[C@@H](C)/C=C/C=C/C=C/C=C/C=C/C=C/C=C/[C@H](O[C@@H]2O[C@H](C)[C@@H](O)[C@H](N)[C@@H]2O)C[C@@H]2O[C@](O)(C[C@@H](O)C[C@@H](O)[C@H](O)CC[C@@H](O)C[C@@H](O)CC(=O)O[C@H]1C)C[C@H](O)[C@H]2C(=O)O [amphotericin B] (first compound 12.5 µM)
biofilm OD600 [1]: 0.283 ± 0.009 | biofilm OD600 [2]: 0.232 ± 0.011

CC(C)(C)NC(=O)[C@@H]1CN(Cc2cccnc2)CCN1C[C@@H](O)C[C@@H](Cc1ccccc1)C(=O)N[C@H]1c2ccccc2C[C@H]1O [indinavir] + OC(Cn1cncn1)(Cn1cncn1)c1ccc(F)cc1F [fluconazole] (first compound 12.5 µM)
biofilm OD600 [1]: 0.273 ± 0.013 | biofilm OD600 [2]: 0.17 ± 0.015

CC[C@H](C)[C@H](N)C(=O)N1CCSC1 [P32/98 hemifumarate salt] + CC[C@H](C)C[C@H](C)CCCCCCCCC(=O)N[C@H]1C[C@@H](O)[C@@H](NCCN)NC(=O)[C@@H]2[C@@H](O)CCN2C(=O)[C@H]([C@H](O)CCN)NC(=O)[C@H]([C@H](O)[C@@H](O)c2ccc(O)cc2)NC(=O)[C@@H]2C[C@@H](O)CN2C(=O)[C@H]([C@@H](C)O)NC1=O [caspofungin] (first compound 12.5 µM)
biofilm OD600 [1]: 0.254 ± 0.0085 | biofilm OD600 [2]: 0.171 ± 0.0047

Cc1c(O)cccc1C(=O)N[C@@H](CSc1ccccc1)[C@H](O)CN1C[C@H]2CCCC[C@H]2C[C@H]1C(=O)NC(C)(C)C [nelfinavir] + CC[C@H](C)C[C@H](C)CCCCCCCCC(=O)N[C@H]1C[C@@H](O)[C@@H](NCCN)NC(=O)[C@@H]2[C@@H](O)CCN2C(=O)[C@H]([C@H](O)CCN)NC(=O)[C@H]([C@H](O)[C@@H](O)c2ccc(O)cc2)NC(=O)[C@@H]2C[C@@H](O)CN2C(=O)[C@H]([C@@H](C)O)NC1=O [caspofungin] (first compound 12.5 µM)
biofilm OD600 [1]: 0.17 ± 0.0053 | biofilm OD600 [2]: 0.127 ± 0.019

Cc1ccc(S(=O)(=O)N[C@@H](Cc2ccccc2)C(=O)CCl)cc1 + OC(Cn1cncn1)(Cn1cncn1)c1ccc(F)cc1F [fluconazole] (first compound 4 µM)
biofilm OD600 [1]: 0.241 ± 0.01 | biofilm OD600 [2]: 0.0966 ± 0.012

CC(C)C[C@H](NC(=O)[C@@H](O)[C@H](N)Cc1ccccc1)C(=O)O [Bestatin·HCl] + CC[C@H](C)C[C@H](C)CCCCCCCCC(=O)N[C@H]1C[C@@H](O)[C@@H](NCCN)NC(=O)[C@@H]2[C@@H](O)CCN2C(=O)[C@H]([C@H](O)CCN)NC(=O)[C@H]([C@H](O)[C@@H](O)c2ccc(O)cc2)NC(=O)[C@@H]2C[C@@H](O)CN2C(=O)[C@H]([C@@H](C)O)NC1=O [caspofungin] (first compound 12.5 µM)
biofilm OD600 [1]: 0.283 ± 0.013 | biofilm OD600 [2]: 0.187 ± 0.0098
